# PubChem BioAssay (EPA / NIEHS)
# Several values for one entry are separate records, joined by “and”; a condition that tells them apart may be missing. Equal values may be shown once. Activity calls are given as the source filed them. Rule for the calls: active = hit-call score of the fitted dose curve at least 0.9, where 1 is the maximum; inactive = score below 0.9.
# Read-out: Monokine induced gamma interferon (MIG), CXCL9 (gene 4283)
# Test: BSK_SAg_MIG: BioMAP Diversity Plus: SAg Assay for Monokine induced gamma interferon (MIG) Biomarker Activity (AID 2283092)
# Settings: primary human HUVEC with PBMC; actives raise or lower the signal
# Experimental: BSK_SAg is a cell-based, multiplexed-readout assay that uses umbilical vein endothelium and peripheral blood mononuclear cells, a human vascular primary cell co-culture, with measurements taken at 24 hours after chemical dosing in a 96-well plate.BSK_SAg_MIG is an assay component measured in the BSK_SAg assay. It measures MIG antibody related to regulation of gene expression using ELISA technology.Data from the assay component BSK_SAg_MIG was analyzed into 1 assay endpoint. This assay endpoint, BSK_SAg_MIG, was analyzed with bidirectional fitting relative to DMSO as the negative control and baseline of activity. Using a type of binding reporter, gain or loss-of-signal activity can be used to understand changes in the signaling as they relate to the gene CXCL9. Furthermore, this assay endpoint can be referred to as a primary readout, because this assay has produced multiple assay endpoints where this one serves a signaling function. To generalize the intended target to other relatable targets, this assay endpoint is annotated to the cytokine intended target family, where the subfamily is chemotactic factor.
# The levels of cell surface (or secreted, indicated by the prefix "s") biomarker endpoints were measured by ELISA. Overt cytotoxicity to cells in confluent adherent cultures (all systems other than the BT system) was assessed by measuring total protein levels using sulforhodamine B (SRB) staining in parallel cultures at the time of biomarker measurements, indicated as SRB endpoints. For proliferation assays for adherent cell types, individual cell types are cultured at sub-confluence and relative cell numbers quantified by SRB staining at time points optimized for each system (48 h: 3C and CASM3C systems; 72 h: BT and HDF3CGF systems; 96 h: SAg system). SRB was performed by staining cells with 0.1% SRB after fixation with 10% TCA and reading wells at 560 nm.Viability and proliferation of PBMC (T cells) was quantified by Alamar Blue reduction for the SAg and BT systems. For PBMC viability (referred to as PBMC Cytotoxicity within the assay endpoint names), cells were plated (75,000/well in a 96-well plate) and then chemical samples added for 1 h before addition of activators, SEB and TSST-1 (20 ng/mL final concentration each). Cells were incubated for 90 h. Then, Alamar Blue (20 uL/well) (Invitrogen, Cat DAL1100) was added for 6 h, and the plates were read with a fluorescence microplate reader at 546/580 nm (excitation/emission). For PBMC proliferation, cells were plated and activated as above but incubated for only 16 h prior to addition of Alamar Blue. Plates were read after 6 h.
Structure (SMILES),outcome,AC50
CCCCCCCCCC(=O)OCC,inactive,
C=C(F)C(=O)OC(C(F)(F)F)C(F)(F)F,inactive,
C[C@]12CC[C@@H]3c4ccc(O)cc4CC[C@H]3[C@@H]1CC[C@@H]2O,,20 µM (active)
OCC(F)(OC(F)(F)C(F)(OC(F)(F)C(F)(F)C(F)(F)F)C(F)(F)F)C(F)(F)F (stereo not given),inactive,
C#C[C@]1(O)CC[C@H]2[C@@H]3CCc4cc(O)ccc4[C@H]3CC[C@@]21C,inactive,
CC(=O)OC(C)(C)C1CC=C(C)CC1 (stereo not given),inactive,
CC1=CC(C)C(C=O)C(C)C1 (stereo not given) (tested in a mixture with another compound),inactive,
O=C(O)C(F)(F)C(F)(F)C(F)(F)C(F)(F)C(F)(F)C(F)(F)C(F)(F)C(F)F,inactive,
O=S1(=O)CC(Cl)(Cl)C(Cl)(Cl)C1,,2.75 µM (active)
C=C(C)C(N)=O,inactive,
CC=CC(=O)C1=C(C)C=CCC1(C)C,inactive,
CC(C)Cc1ccc(C(C)C(=O)O)cc1 (stereo not given),inactive,
CC(C)CCCC(C)(C)O,inactive,
O=C(O)C(F)(F)OC(F)(F)C(F)(F)OC(F)(F)C(F)(F)C(F)(F)C(F)(F)F,inactive,
C=C1CC/C=C(\C)CC[C@@H]2[C@@H]1CC2(C)C,inactive,
CC(C)(CO)CO,inactive,
CCOC(=O)C=Cc1ccccc1,inactive,
CCCCN(CCO)CCO,inactive,
CC/C(=C(\c1ccccc1)c1ccc(OCCN(C)C)cc1)c1ccccc1,,14.1 µM (active) and 11.3 µM (active)
CCCCCCCCCCCCS,inactive,

Structure (SMILES),outcome,AC50
O=S(=O)(O)C(F)(F)C(F)(F)OC(F)(F)C(F)(F)F,inactive,
CC(=O)OCC=C(C)CCC=C(C)CCC=C(C)C,inactive,
O=C1OC2(c3ccc(O)cc3Oc3cc(O)ccc32)c2ccccc21,inactive,
c1ccc2c(c1)-c1ccc3ccc4cccc5cc-2c1c3c45,inactive,
CCC(=O)OCC=Cc1ccccc1,inactive,
CC1(C)[C@H](C=C(Cl)Cl)[C@H]1C(=O)OCc1cccc(Oc2ccccc2)c1,inactive,
CC(=O)CCC=C(C)CCC=C(C)C,inactive,
NC(=O)c1c(Cl)cccc1Cl,inactive,
O=C(c1ccc(OCCN2CCCCC2)cc1)c1c(-c2ccc(O)cc2)sc2cc(O)ccc12,,34.7 µM (active)
C=C(C)C(=O)OCCC(F)(F)C(F)(F)C(F)(F)C(F)(F)C(F)(F)C(F)(F)C(F)(F)C(F)(F)F,inactive,
CCOC(=O)CCCCCCCCC(=O)OCC,inactive,
CCn1cc(C(=O)O)c(=O)c2ccc(C)nc21,inactive,
CCCO[Si](OCCC)(OCCC)OCCC,inactive,
CCCCOCCOCCO,inactive,
c1ccc(Sc2ccccc2)cc1,,34.5 µM (active)
CC(C)(C)c1cccc(O)c1,inactive,
COC(=O)c1ccc(C(=O)OC)cc1,inactive,
COc1ccccc1NC(=O)CC(C)=O,inactive,
Nc1ccc(N)c([N+](=O)[O-])c1,inactive,
CCCCCCCC1CCCC1=O (stereo not given),inactive,
